Compound activity: PubChem, The Scripps Research Institute Molecular Screening Center
TEAD-YAP block: TEAD-YAP interaction inhibition, primary screen, TEAD-YAP interaction inhibitor project, luminescence, HEK-TIYL cells; TEAD-Gal4/YAP UAS-luciferase luminescence; 640,000 compounds, 1.4% hits; AID 1259422, 2018; inhibition, % at 9.12 µM; in the data active = inhibition above about 32%;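 also: 0% = median of test compound wells and 100% = reference inhibitor wells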
MITF primary: MITF inhibitors, primary screen, biochemical, AlphaScreen, human | Microphthalmia-associated transcription factor (Homo sapiens), O75030 | AlphaScreen MITF homodimerization, bead proximity signal | AID 1259374, 2018 | 650,000 compounds, 0.91% hits | inhibition, % at 2.6 µM; in the data active = inhibition above about 50%;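 also: 0% = vehicle wells with protein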
Target sequence (O75030 whole entry, looked up): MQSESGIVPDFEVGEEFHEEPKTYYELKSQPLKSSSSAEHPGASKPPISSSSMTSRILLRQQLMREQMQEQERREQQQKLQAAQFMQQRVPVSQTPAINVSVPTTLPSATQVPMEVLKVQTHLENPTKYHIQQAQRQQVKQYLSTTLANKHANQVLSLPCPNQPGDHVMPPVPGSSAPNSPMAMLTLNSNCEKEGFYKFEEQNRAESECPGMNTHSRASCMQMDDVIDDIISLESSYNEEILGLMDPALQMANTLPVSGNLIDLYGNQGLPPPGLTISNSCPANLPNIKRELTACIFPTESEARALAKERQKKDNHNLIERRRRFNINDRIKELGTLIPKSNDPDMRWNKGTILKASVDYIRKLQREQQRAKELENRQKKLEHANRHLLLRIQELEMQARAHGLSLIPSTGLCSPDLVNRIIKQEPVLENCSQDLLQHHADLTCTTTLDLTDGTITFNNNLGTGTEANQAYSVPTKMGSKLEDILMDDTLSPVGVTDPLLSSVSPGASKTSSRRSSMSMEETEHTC
FBW7 activator: FBW7 E3 ligase activators, primary screen, biochemical, AlphaScreen, human; AlphaScreen FBW7–phospho-cyclin E peptide binding, activator screen; normalized activity (activation), % at 26.1 µM; F-box/WD repeat-containing protein 7 (Homo sapiens), Q969H0; 650,000 compounds, 0.13% hits; in the data active = normalized activity above about 1.9%;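 also: purified mutant Fbw7 with reduced substrate affinity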
GPR151 activ: activators of human GPR151, primary screen, cell-based, PathHunter beta-arrestin, luminescence; G-protein coupled receptor 151 (Homo sapiens), Q8TDV0; activation, % at 11.2 µM; AID 1508602, 2020; 650,000 compounds, 1% hits; PathHunter beta-arrestin GPR151 cells; in the data active = activation above about 4.9%;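 also: 0% = median of compound wells and 100% = cells with positive control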
* marks the source's active call; other numbers are inactive results. Sampled rows, rich in hits. Any-hit rate of the full collection: about 3.4%.

`Cc1nc(CN2CCN(C(=O)CCl)CC2)cs1` gave TEAD-YAP block 47.8*, MITF primary 3.7, FBW7 activator 0.1 and GPR151 activ 4.2.
COc1cc2ccc(=O)oc2cc1O was read as TEAD-YAP block 7.2, MITF primary 2.4, FBW7 activator -0.1 and GPR151 activ -0.7.
Screening O=C(O)C1C2CCC(O2)C1C(=O)Nc1ccc2c(c1)OCCO2 (configuration not stated) returned TEAD-YAP block 8.1, MITF primary 5.5, FBW7 activator 0.0 and GPR151 activ -1.2.
Screening COc1cccc(/C=N\Nc2cc(C)c3ccccc3n2)c1OC returned TEAD-YAP block 59.6*, MITF primary 2.8, FBW7 activator -0.2 and GPR151 activ 3.8.
For COc1ccc(CCNS(=O)(=O)c2ccc3[nH]c(=O)ccc3c2)cc1OC the results were TEAD-YAP block -10.7, MITF primary -2.8, FBW7 activator -0.2 and GPR151 activ -0.7.
For COc1cccc(/C=N\Nc2ccccn2)c1O the results were TEAD-YAP block -43.7, MITF primary 60.9*, FBW7 activator -1.5 and GPR151 activ -2.3.
Screening CC(C)SC1=NSC2=NC(=O)/C(=C\c3ccc([N+](=O)[O-])o3)C(=N)N21 returned TEAD-YAP block -2.9, MITF primary 72.0*, FBW7 activator 0.2 and GPR151 activ -0.5.
Screening CC(C)C[C@H]1NC(=O)[C@@H]2C[C@H](NC(=O)c3ccc(-c4ccccc4)cc3)CN2C1=O returned TEAD-YAP block 7.5, MITF primary 8.0, FBW7 activator 0.1 and GPR151 activ -1.1.
Screening COc1ccc(CNC(=O)CSc2nc3cc4c(cc3cc2C#N)OCCO4)cc1 returned TEAD-YAP block 61.3*, MITF primary 3.8, FBW7 activator 0.0 and GPR151 activ 3.0.
Screening CC(=O)N(C1=C(N2CCCCC2)C(=O)c2ccccc2C1=O)c1cccc(Cl)c1 returned TEAD-YAP block -2.4, MITF primary 56.2*, FBW7 activator -0.3 and GPR151 activ -0.2.
For Cn1nccc1Nc1ccc(-n2cc(CC(=O)NCc3cccnc3)c3ccccc32)nn1 the results were TEAD-YAP block -3.0, MITF primary 7.8, FBW7 activator 0.2 and GPR151 activ -2.3.
`O=C1CCCN1CCCNc1nc(Nc2ncccn2)nc2c1ncn2-c1ccsc1` gave TEAD-YAP block -0.2, MITF primary -5.0, FBW7 activator -0.1 and GPR151 activ 1.0.
For Cc1oc2cc(OS(C)(=O)=O)ccc2c(=O)c1-c1ccc(Br)cc1 the results were TEAD-YAP block 34.0*, MITF primary 0.8, FBW7 activator 0.0 and GPR151 activ 3.2.
Screening CN1CCN(C(=O)c2c(NC(=O)c3cccs3)sc3c2CCC(C(C)(C)C)C3)CC1 (configuration not stated) returned TEAD-YAP block 3.0, MITF primary 3.0, FBW7 activator -0.1 and GPR151 activ 0.3.
`NNc1nn2c(C(F)(F)F)nnc2c2ccccc12` gave TEAD-YAP block 3.9, MITF primary -5.1, FBW7 activator -0.2 and GPR151 activ 0.2.
`COc1cc(C(=O)Nc2ncc(Cc3ccc(Cl)cc3)s2)cc(OC)c1OC` gave TEAD-YAP block 58.5*, MITF primary -3.3, FBW7 activator -0.1 and GPR151 activ 0.4.
`CCCNC(=O)c1ccc2nc(N3CCc4ccccc4C3)sc2c1` gave TEAD-YAP block -54.7, MITF primary 5.4, FBW7 activator 0.0 and GPR151 activ -1.6.
For c1cc(-c2ccnc(Nc3ccc(-n4cnc(N5CCOCC5)n4)cc3)n2)cc(N2CCOCC2)c1 the results were TEAD-YAP block 43.0*, MITF primary -6.6, FBW7 activator 0.2 and GPR151 activ 0.9.
O=C(CCSc1ccc(Cl)cc1)Nc1nc(-c2ccccn2)cs1 was read as TEAD-YAP block 33.5*, MITF primary 0.7, FBW7 activator 0.0 and GPR151 activ 3.8.
For Cc1c(C)n2c3c(=O)n(C)c(=O)n(C)c3nc2n1CCCO the results were TEAD-YAP block 5.2, MITF primary 28.5, FBW7 activator 0.0 and GPR151 activ 0.9.
Screening OCCCNc1ccc2ncc(-c3ccccc3F)n2n1 returned TEAD-YAP block 56.3*, MITF primary -13.3, FBW7 activator 0.0 and GPR151 activ 1.1.
O=C(/C=C/c1ccc([N+](=O)[O-])cc1)Nc1cccc(C(=O)c2ccc(F)cc2)c1 was read as TEAD-YAP block 37.9*, MITF primary 5.7, FBW7 activator -0.1 and GPR151 activ 1.7.
`Cc1ccc(C(NC(=O)C(C)C)c2ccc3cccnc3c2O)cc1` (configuration not stated) gave TEAD-YAP block 85.6*, MITF primary 20.8, FBW7 activator -0.5 and GPR151 activ 0.2.
For Cc1cc(S(=O)(=O)Nc2cc3c4c(c2)CC(=O)N4CCC3)ccc1F the results were TEAD-YAP block 11.3, MITF primary -4.4, FBW7 activator -0.1 and GPR151 activ 0.3.
For COCC(=O)N/N=C(\C)CC(=O)NCc1ccc(OC)cc1 the results were TEAD-YAP block -14.5, MITF primary 9.7, FBW7 activator 2.1* and GPR151 activ -1.3.
For CCC(C)OC(=O)C1=C(C)NC2=C(C(=O)CC(C)(C)C2)C1c1ccccc1Br (configuration not stated) the results were TEAD-YAP block 0.6, MITF primary 0.5, FBW7 activator 0.2 and GPR151 activ -1.5.
For O=C(c1ccc(S(=O)(=O)c2ccc(Br)cc2)c([N+](=O)[O-])c1)N1CCCCC1 the results were TEAD-YAP block 36.8*, MITF primary 8.9, FBW7 activator 0.3 and GPR151 activ -1.3.
Screening CN1C(=O)C(CC(=O)Nc2ccccc2)SC1=Nc1cccc2ccccc12 (configuration not stated) returned TEAD-YAP block -3.9, MITF primary -8.9, FBW7 activator -0.2 and GPR151 activ -0.9.
COc1cccc(N2C(=O)CN(Cc3cnn(C)c3)CC2C)c1 (configuration not stated) was read as TEAD-YAP block 17.4, MITF primary 12.2, FBW7 activator 0.4 and GPR151 activ 0.9.
For COc1cc(Nc2cc(C)nc(Nc3cccnc3)n2)cc(OC)c1OC the results were TEAD-YAP block 0.5, MITF primary 23.8, FBW7 activator 0.1 and GPR151 activ 0.2.
For COc1ccc(CNC(=O)Cc2ccc(-n3cccc3)cc2)cc1 the results were TEAD-YAP block 44.8*, MITF primary 16.1, FBW7 activator 0.3 and GPR151 activ -0.9.
`Fc1ccccc1CN1CCN(c2ccccn2)CC1` gave TEAD-YAP block -12.8, MITF primary 4.0, FBW7 activator -0.1 and GPR151 activ -0.9.
